Measured values reported in ChEMBL document CHEMBL1201862, “PubChem BioAssay data set” (2004).
Among all 41,000 sequences or so, about 2,700 (6.6%) were called active. Rule as the data show it: active = GI50 up to about 1.1 µM and inactive = higher. Not all results are given here. Potency and affinity values are given separately.

These substances were tested on BT-549.

**Q.** Which GI50 does the source give for “[Bis(aminomethyl)tetramethylenesilane]dichloropaltinum(II), CHEMBL2146205” here?
**A.** Its GI50 is 8.85 µM.

**Q.** Which GI50 does the source give for “[Bis(aminomethyl)pentamethylenesilane]tetrachloropaltinum(IV), CHEMBL2146204” here?
**A.** Its GI50 is 5.71 µM.

**Q.** How did the GI50 turn out when CISPLATIN, CHEMBL11359 was run?
**A.** Its GI50 is 3.73 µM.

**Q.** How did the GI50 turn out when “[Bis(aminomethyl)dimethylsilane]tetrachloroplatinum(IV), CHEMBL2146190” was run?
**A.** The GI50 was 16.4 µM.

**Q.** How did the GI50 turn out when “[Bis(aminomethyl)tetramethylenesilane]tetrachloropaltinum(IV), CHEMBL2146189” was run?
**A.** Its GI50 is 4.99 µM.

**Q.** Which GI50 does the source give for “[Bis(aminomethyl)pentamethylenesilane]dichloropaltinum(II), CHEMBL2146202” here?
**A.** Its GI50 is 16.6 µM.
